From PubChem BioAssay
Most compounds without a hit are left out; they make up all but 3.1% or so of the library.
MEKK2 mut-MEK5 = signal of MEK5 binding to mutant human MEKK2 PB1 domain; AID 1530; percent response, % at 10 µM; bead flow cytometry, Alexa488-MEK5 binding to MEKK2 mutant; 0.35% of 290,000 active; in the data active = percent response above about 24%, passing the limit was not always enough
MEKK2 WT-MEK5 = raises or lowers MEK5 binding to wildtype human MEKK2 PB1 domain | bead flow cytometry, Alexa488-MEK5 binding to MEKK2 WT; actives lie on both sides | 1.1% of 290,000 active | Q9Y2U5 | binding response (% of control), % at 10 µM; in the data active = binding response below about 67% or above about 130%
ATG4B inh = ATG4B (human) cysteine protease inhibition | Q9Y4P1 | ATG4B cleavage of LC3-PLA2, NBD-HPC fluorescence, 1 h | inhibition, % at 8.33 µM | 0.51% of 340,000 active | AID 504462; in the data active = inhibition above about 40%
Target sequence (Q9Y4P1 whole entry, looked up): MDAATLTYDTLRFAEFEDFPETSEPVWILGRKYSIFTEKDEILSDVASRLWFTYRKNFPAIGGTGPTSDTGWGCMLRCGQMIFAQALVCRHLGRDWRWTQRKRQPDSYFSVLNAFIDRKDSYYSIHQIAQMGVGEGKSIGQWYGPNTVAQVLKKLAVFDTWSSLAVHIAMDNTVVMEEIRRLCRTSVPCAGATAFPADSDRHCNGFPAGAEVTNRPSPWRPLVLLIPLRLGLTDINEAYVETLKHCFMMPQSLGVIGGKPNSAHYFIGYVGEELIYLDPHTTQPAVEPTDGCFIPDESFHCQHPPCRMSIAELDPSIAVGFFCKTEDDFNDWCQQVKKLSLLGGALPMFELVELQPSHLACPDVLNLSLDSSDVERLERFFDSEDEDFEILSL
MEKK3 PB1 HTS = raises or lowers MEK5 binding to the human MEKK3 PB1 domain; Q99759; bead-based flow cytometry, Alexa488-MEK5 binding to MEKK3; actives lie on both sides; 0 = blocked by unlabeled MEK5, 100 = vehicle; binding response (% of control), % at 10 µM; AID 1529; 1.4% of 290,000 active;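 active = binding response more than 3 SD above or below the average of its plate-row segment, actives on both sides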;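 note: Alexa488 bead fluorescence after subtracting the streptavidin-only scavenger bead signal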
UBC13 inh = inhibitors of human UBC13 polyubiquitin chain formation; 0.47% of 330,000 active; inhibition, % at 20 µM; AID 485273; TR-FRET; P61088; in the data active = inhibition above about 45%, passing the limit was not always enough
Target sequence (P61088 whole entry, looked up): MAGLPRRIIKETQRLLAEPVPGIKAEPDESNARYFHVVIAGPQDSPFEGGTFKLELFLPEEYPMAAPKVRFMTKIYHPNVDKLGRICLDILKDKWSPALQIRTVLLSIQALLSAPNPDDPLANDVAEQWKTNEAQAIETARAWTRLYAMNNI
PREPL inhibitor = inhibits the human prolyl oligopeptidase-like enzyme. 0.68% of 320,000 active. inhibition, % at 5.96 µM. recombinant PREPL, fluorescence polarization activity-based probe; in the data active = inhibition above about 43%;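 note: 0% = enzyme with DMSO and 100% = wells lacking enzyme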
ATG4B confirm = ATG4B (human) inhibition, single-dose confirmed; AID 504757; ATG4B protease fluorescent substrate cleavage assay; inhibition, % at 8.33 µM; 92% of 320 active; shares compounds with ATG4B inh; in the data active = inhibition above about 39%
PLA2 counter = counter-screen for ATG4B inhibitors: human phospholipase A2; shares compounds with ATG4B inh; purified PLA2, NBD-C6-HPC fluorescence, 45 min; inhibition, % at 8.33 µM; 66% of 1,600 active; in the data active = inhibition above about 50%
* marks the source's active call; other numbers are inactive results; nt = no result given.

SMILES | MEKK2 mut-MEK5 | MEKK2 WT-MEK5 | ATG4B inh | MEKK3 PB1 HTS | UBC13 inh | PREPL inhibitor | PLA2 counter | others
Fc1ccccc1C1CC(c2ccco2)=Nc2ccccc2S1 (stereo not given) | 5 | 108 | 53* | 119 | 0 | -1 | 73*
O=C(CCCn1c(=S)[nH]c2cc3c(cc2c1=O)OCO3)N1CCN(c2ccc(Cl)cc2)CC1 | -4 | 95 | 53* | 98 | 7 | -97 | 57*
COc1ccc(S(=O)(=O)N(C)CC(=O)NCCCN2CCOCC2)cc1C | nt | nt | 0 | nt | nt | nt | nt
COc1ccc(C2=NOC(Cn3nc(C(=O)NCc4cccc(C(F)(F)F)c4)cc3-c3ccccc3)C2)cc1 (stereo not given) | nt | nt | 67* | nt | 1 | -11 | 82*
Cc1ccc(S(=O)(=O)n2[nH]c(=O)cc2N)cc1 | 4 | 100 | 6 | 99 | -2 | 2 | nt
COc1ccccc1-c1nc(C#N)c(N2CCCCCC2)o1 | 0 | 93 | -1 | 101 | 0 | 2 | nt
COc1ccc(C)cc1S(=O)(=O)N(CC(=O)Nc1cccc([N+](=O)[O-])c1)c1ccc(C)c(C)c1 | 2 | 118 | 88* | 101 | 6 | -1 | 90*
Cc1cccc(/C=C/c2onc(C)c2S(=O)(=O)N2CCC(C(=O)N3CCCCCC3)CC2)c1 | 1 | 95 | 40* | 100 | -10 | 30 | 52*
Cc1nnc(SCc2ccc(F)cc2)n1NC/C=C/c1ccccc1 | -3 | 93 | -6 | 97 | -3 | -20 | nt
Cn1c(=O)[nH]c(=O)c2c1nc(SCCO)n2CCCc1ccccc1 | -2 | 98 | -7 | 96 | 0 | 1 | nt
NC(=O)CN1CCN(S(=O)(=O)c2ccc(Cl)cc2)CC1 | -1 | 98 | 22 | 102 | 3 | -3 | nt
COc1ccc(C)cc1NC(=O)COC(=O)c1ccc([N+](=O)[O-])o1 | -2 | 92 | -9 | 97 | 21 | -4 | nt
COc1cc(CN2CCN(C(=O)c3ccccc3F)CC2)cc(OC)c1OC | 11 | 115 | -2 | 108 | -1 | nt | nt
Nc1nc(SCC(=O)Nc2ccccc2)nc2nc3c(cc12)CCCC3 | -2 | 92 | -9 | 88 | -1 | -1 | nt
O=C1[C@@H](Oc2ccccc2)[C@@H](c2ccncc2)N1c1ccncc1 | nt | nt | 5 | nt | nt | nt | nt
Cc1sc2nc(C3CC3)nc(SCC(=O)N3CC(=O)Nc4ccccc43)c2c1C | 1 | 95 | 69* | 102 | -6 | 1 | 77*
Cc1ccc(S(=O)(=O)N2CCOCC2)cc1NC(=O)c1ccc(F)cc1F | nt | nt | -3 | nt | 6 | 5 | nt
CCc1nc(N2CCCC(C)C2)c2oc3ccccc3c2n1 (stereo not given) | 6 | 108 | 43* | 105 | 4 | 2 | 52*
CCCCCCCCCCCCCCCC[N+](C)(C)CCl | nt | nt | 56* | nt | nt | nt | 39 | ATG4B confirm=57*
CC1CCCN(C(=O)Cc2cn(Cc3cccc(Cl)c3)c3ccccc23)C1 (stereo not given) | -1 | 98 | 48* | 104 | 4 | 12 | 56*
Cc1ccc2[nH]c3c(NCc4ccccc4)ncnc3c2c1 | -5 | 109 | 50* | 100 | 3 | nt | 60*
COc1ccc(Cc2nnc(NC(=O)c3cccc([N+](=O)[O-])c3)s2)cc1 | 1 | 110 | 51* | 121 | -5 | 20 | 5
CCOc1ccc(OCCC(=O)OCC(=O)NCCc2ccc(S(N)(=O)=O)cc2)cc1 | nt | nt | -10 | nt | -10 | 19 | nt
Cc1cccc(NC(=S)NCCSc2ccc(Cl)cc2)c1 | -13 | 87 | 51* | 72 | -1 | -4 | 64*
COc1ccc(Cl)cc1NC(=O)c1ccccc1C | 3 | 108 | 8 | 98 | 4 | 3 | nt
SMILES | MEKK2 mut-MEK5 | MEKK2 WT-MEK5 | ATG4B inh | MEKK3 PB1 HTS | UBC13 inh | PREPL inhibitor | PLA2 counter | others
COc1ccccc1C1CC(=O)Oc2c(C(C)C)ccc(C)c21 (stereo not given) | nt | nt | 2 | nt | nt | nt | nt
Fc1ccc(CNC(=S)NCc2cccc(Cl)c2)cc1 | 5 | 102 | 79* | 99 | 5 | -4 | 86*
O=C1C(SCCO)=C(SCCO)C(=O)c2ccccc21 | nt | nt | 44* | nt | -124 | 30 | -16 | ATG4B confirm=72*
CC(C)(C)c1ccc(/C=N/NC(=O)C(=O)NCCCN2CCOCC2)cc1 | -2 | 101 | 10 | 105 | -6 | -4 | nt
Cc1ccc(-c2nnc(Nc3ccc(CC(N)=O)cc3)c3ccccc23)cc1S(=O)(=O)NCCO | 9 | 107 | 84* | 103 | -4 | 19 | 87*
CCOc1cc(Br)c(Br)c(C=Nc2ccc(NC(C)=O)cc2)c1O | 0 | 99 | 66* | 104 | -6 | -1 | 55*
Cc1cc(C)c(S(=O)(=O)NCC(=O)NCc2ccccn2)c(C)c1 | -6 | 96 | 6 | 100 | 8 | 5 | nt
COc1cc(/C=C2/C(=N)N3C=CSC3=NC2=O)ccc1OCCCOc1c(C)cccc1C | 2 | 102 | 49* | 101 | -37 | -3 | 37 | ATG4B confirm=57*
CN1CCN(c2ccc(S(=O)(=O)N3CCOCC3)cc2NC(=O)Cc2ccccc2F)CC1 | nt | nt | -8 | nt | 0 | 2 | nt
COc1ccc(N2C(=O)c3ccccc3NC23CCC(C)CC3)cc1 (stereo not given) | 0 | 102 | 45* | 102 | 8 | 3 | 40 | ATG4B confirm=61*
C/C(=N/NC(=O)c1cc2ccccc2cc1O)C1C(=O)c2ccccc2C1=O | 0 | 96 | 49* | 101 | -16 | 33 | 26 | ATG4B confirm=73*
CCOc1cc(/C=C2\SC(=O)N(CC(=O)Nc3ccccc3F)C2=O)cc([N+](=O)[O-])c1O | 2 | 89 | 43* | 104 | -89 | 3 | 3 | ATG4B confirm=59*
C=CCN(C(=O)CNC(=O)c1cccs1)C(C(=O)NC1CCCCC1)c1cccnc1 (stereo not given) | -13 | 101 | -9 | 104 | 9 | -2 | nt
Cc1ccc(S(=O)(=O)Nc2nc3ccccc3nc2NCC2CCCO2)cc1 (stereo not given) | 20 | 107 | -2 | 110 | -6 | 1 | nt
COc1ccc(CNc2ncnc3c2[nH]c2ccccc23)cc1 | -13 | 95 | 47* | 93 | 9 | 25 | 71*
CCOC(=O)c1c(-n2cnnn2)sc2c1CCCC2 | 4 | 96 | 0 | 99 | 1 | 3 | nt
CC(C)(C)N=C1C([N+](=O)[O-])=CC=C2C1=NC1(CCCCC1)N2O | 4 | 107 | -1 | 104 | -97 | 10 | nt
O=S(=O)(c1cccc(Br)c1)N1CCN(CCc2ccccc2)CC1 | 1 | 97 | -13 | 100 | 4 | 2 | nt
